# A number with no mark means an inactive call.
# Test system: gramicidin D channels in DC22:1PC lipid vesicles (bilayer-modifying potency)
# Experiment: initial Tl+ fluorescence quench rate relative to no-drug control (NormRate, gramicidin monomer-dimer shift) (ratio (fold of control)); higher = stronger bilayer-modifying effect (equilibrium shifted toward conducting dimers), active = 1.5 or more
# Conditions: 10 µM; lipid concentration 50 µM; temperature: 25 °C
# Description: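 Stopped-flow fluorescence quench assay: ANTS-loaded DC22:1PC large unilamellar vesicles doped with gramicidin D (1:2000), 50 µM lipid, equilibrated 10 min with 10 µM drug (0.1% DMSO), mixed with Tl+ quench buffer at 25°C. Initial quench rate (Tl+ influx) was fitted with a modified stretched exponential and normalised to the no-drug control rate (NormRate); duplicates from two independent LUV preparations (triplicates for 7 drugs).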
row,SMILES,initial Tl+ fluorescence quench rate
1,CNc1nnc(Sc2cnn(-c3ccccc3)c(=O)c2Cl)s1,1.04
2,CCc1nc2ccccc2n1C[C@H](O)COc1cc(C)ccc1Cl,2.91 (active)
3,c1ccc(Oc2ccc(-c3cncc(-c4ccc5[nH]ccc5c4)n3)cc2)cc1,1.69 (active)
4,COc1cccc(-c2cc3c(Nc4cccnc4)nccc3[nH]2)c1,1.5
5,CN1CCC(NCc2cccc(-c3ccc(S(=O)(=O)NCc4ccccc4)cc3)c2)CC1,1.94 (active)
6,Cc1nc(-c2ccccn2)nc(NCCc2ccc(S(C)(=O)=O)cc2)c1Cl,1.13
7,COc1ccc(-c2cnc3ccc(N4CCCC4)nn23)cc1OC,2.31 (active)
8,COc1ccc([C@H]2CC(c3cccs3)=NN2C(=O)c2ccco2)cc1OC,1.86 (active)
9,CNC(=O)c1cc(S(=O)(=O)N2CCN(c3ccccn3)CC2)cs1,1.07
10,CCOC(=O)c1cc(-c2csc(Nc3c(C)cc(C)cc3C)n2)on1,1.15
11,CCN(CC)CCCCCCNc1cc(OC)cc2c(C)ccnc12,1.45
12,O=C1COCc2ccc(Br)cc2N1Cc1ccc(C(F)(F)F)cc1,1.55 (active)
13,CCOC(=O)NC(=O)c1ccsc1NC(=O)c1nc2ccccc2s1,3.21 (active)
14,CC(C)[C@H](C(=O)Nc1ccc(S(=O)(=O)N(C)C)cc1)c1ccc(Cl)cc1,4.3 (active)
15,CC[C@H](Sc1nc2ccccc2o1)C(=O)Nc1nccs1,1.18
16,COc1cncc(-c2cncc(N3CCN(c4ccncc4)CC3)n2)c1,1.11
17,O=C(Cn1ccnc1[N+](=O)[O-])NCc1ccccc1,1.01
18,COc1ccc(-c2cnc3ccc(NCc4ccc(S(N)(=O)=O)cc4)nn23)cn1,1.24
19,Cc1ccc(C(=O)Nc2ccc(S(=O)(=O)O)c3cc(S(=O)(=O)O)cc(S(=O)(=O)O)c23)cc1NC(=O)c1cccc(NC(=O)Nc2cccc(C(=O)Nc3cc(C(=O)Nc4ccc(S(=O)(=O)O)c5cc(S(=O)(=O)O)cc(S(=O)(=O)O)c45)ccc3C)c2)c1,2.56 (active)

row,SMILES,initial Tl+ fluorescence quench rate
1,COc1cccc2c(C)nc(N=C(N)N)nc12,1.08
2,CCNC(=O)[C@H](C)Nc1nc(-c2cccnc2)nc2sc(C)c(C)c12,1.08
3,Cc1nnc(NC(=O)c2cn(-c3ccccc3)nc2-c2ccccc2C)o1,1.02
4,O=C(N[C@H](Cc1ccccc1)C(=O)Nc1ccccc1N1CCOCC1)c1cccs1,1.21
5,COc1ccc(C2=NN(C3CCCCCC3)C(=O)C2(C)C)cc1OCc1ccccn1,1.8 (active)
6,Cc1ccc(S(=O)(=O)n2cc(-c3ccnc(N)c3)c3cc(Br)cnc32)cc1,2.5 (active)
7,Cc1nn(C)cc1[C@H](C)Nc1nncc(-c2ccc(C(F)(F)F)cc2)n1,1.93 (active)
8,CC(C)[C@H](NC(=O)Cc1cccc2ccccc12)C(=O)Nc1cccc(C#N)c1,1.74 (active)
9,O=C(NCCc1ccn(-c2ccccc2)n1)C1CCCCC1,1.05
10,CNC(=O)c1nn(C)c2c1C(C)(C)Cc1cnc(Nc3ccc(N4CCN(C)CC4)cc3)nc1-2,1.04
11,Nc1nccc2ccc(-c3ccc4nccn4c3)cc12,1.17
12,CCCn1c(CNc2ccccc2O)nc2ccccc21,1.05
13,CC(C)(C)OC(=O)N1CCN(c2cc(-c3ccc(Oc4ccccc4)cc3)n[nH]2)CC1,3.47 (active)
14,CC(C)(C)n1nc(Cc2cccc3ccccc23)c2c(N)ncnc21,2.86 (active)
15,[H]/N=C(/N)c1ccc(-c2cc(-c3ccccc3)on2)cc1,1.08
16,Cc1cnc(N2CCN[C@@H](Cc3ccccc3)C2)nc1Oc1ccc(-n2ccnc2)cc1,1.72 (active)
17,N#Cc1nc(-c2ccccc2)oc1S(=O)(=O)c1ccc(Cl)cc1,1.12
18,CS(=O)(=O)c1cccc(-c2cnc3[nH]cc(-c4ccc(CCC(=O)O)cc4)c3c2)c1,1.09
19,c1ccc(-c2[nH]c3ccccc3c2[C@H](c2ccccn2)N2CCCC2)cc1,1.06

# From the supplement of paper PMC9948646
